Test results as given in PubChem BioAssay (EPA / NIEHS).
Where “and” joins values, the source holds several entries; their conditions need not be identical. Equal entries are not always repeated. Records with an inconclusive call do not appear. Where a structure was tested more than once in an assay, its records may differ in their call. Calls of active or inactive are those of the source. The calls were made as follows: active = hit-call score of the fitted dose curve at least 0.9, where 1 is the maximum; inconclusive = response in the unintended direction; inactive = score below 0.9.

Assay: TOX21_p53_BLA_p5_viability: Viability Assessment in the Tox21 HCT-116 p53 Agonism Beta-lactamase Assay, Phase 5 (AID 2283600)
Method in brief: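 Workflow: seed 4000 cells per well, wait 5 h, add compounds (DMSO, 217-fold dilution), incubate 16 h, load CCF4-AM 2 h, add CellTiter-Glo, read luminescence after 30 min.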

**Q.** With `O=C(Nc1cccc([N+](=O)[O-])c1)c1cc2ccccc2cc1O` as the compound, how does the outcome read?
**A.** inactive

**Q.** For `Cc1cc(Cc2cc(C)cc(C(C)(C)C)c2O)c(O)c(C(C)(C)C)c1`, which AC50 is on record?
**A.** 17.7 µM (active) and 16.7 µM (active)

**Q.** For `O=C(O)c1cccc(C(=O)O)n1`, which outcome is on record?
**A.** inactive

**Q.** For `CCOCCOCC`, which outcome is on record?
**A.** inactive

**Q.** Which outcome does the source give for `CCOC(C)=O` here?
**A.** inactive

**Q.** Which outcome does the source give for `NS(=O)(=O)O` here?
**A.** inactive

**Q.** Which outcome does the source give for `CCCCCCCCCCCCCC[n+]1ccccc1` here?
**A.** inactive

**Q.** With `C[C@]12CC[C@@H]3c4ccc(O)cc4CC[C@H]3[C@@H]1CC[C@@H]2OC(=O)CCC1CCCC1` as the compound, how does the outcome read?
**A.** inactive

**Q.** With `Cc1ccc(C)c(S(=O)(=O)O)c1` as the compound, how does the outcome read?
**A.** inactive

**Q.** For `CCN(CC)CC`, which outcome is on record?
**A.** inactive

**Q.** For `O=C1OC(=O)c2cc(-c3ccc4c(c3)C(=O)OC4=O)ccc21`, which outcome is on record?
**A.** inactive

**Q.** With `CCCCCCCCC1CCC(=O)O1` (centres undefined) as the compound, how does the outcome read?
**A.** inactive

**Q.** With `CC(O)COc1ccccc1` (centres undefined) as the compound, how does the outcome read?
**A.** inactive

**Q.** For `O=C(NO)c1ccccc1`, which outcome is on record?
**A.** inactive

**Q.** With `Oc1c(Cl)cc(Cl)cc1Sc1cc(Cl)cc(Cl)c1O` as the compound, how does the AC50 read?
**A.** 82 µM (active) and 85.7 µM (active)

**Q.** What about the outcome of the same compound?
**A.** inactive

**Q.** Which outcome does the source give for `CCC1CO1` (centres undefined) here?
**A.** inactive

**Q.** For `O=C(c1cc(O)c(O)c(O)c1)c1ccc(O)c(O)c1O`, which outcome is on record?
**A.** inactive

**Q.** With `O=C(Nc1ccc(Cl)c(Cl)c1)c1cc(Cl)cc(Cl)c1O` as the compound, how does the outcome read?
**A.** inactive

**Q.** With `CCCCCC(C)OC(=O)COc1ccc(Cl)c2cccnc12` (centres undefined) as the compound, how does the outcome read?
**A.** inactive

**Q.** For `CC1=NN(c2ccccc2)C(=O)C1`, which outcome is on record?
**A.** inactive

**Q.** Which outcome does the source give for `Cc1cc(C(C)(C)C)c(O)c(C(C)(C)C)c1` here?
**A.** inactive

**Q.** For `COCN(COC)c1nc(N(COC)COC)nc(N(COC)COC)n1`, which outcome is on record?
**A.** inactive

**Q.** Which outcome does the source give for `COC(=O)CC(C(C)=O)C(=O)OC` (centres undefined) here?
**A.** inactive

**Q.** With `OCC1CCC(CO)CC1` (centres undefined) as the compound, how does the outcome read?
**A.** inactive

**Q.** Which outcome does the source give for `CC(C)(O)C(=O)c1ccccc1` here?
**A.** inactive

**Q.** With `CCCCCCCCCCCCOC(=O)c1cc(O)c(O)c(O)c1` as the compound, how does the AC50 read?
**A.** 41.2 µM (active) and 78.9 µM (active)

**Q.** Which outcome does the source give for `NCc1cccc(CN)c1` here?
**A.** inactive

**Q.** With `CCC(=O)C=Cc1ccc(OC)cc1` as the compound, how does the outcome read?
**A.** inactive
